TDP1 cell CPT = qHTS for Inhibitors of human tyrosyl-DNA phosphodiesterase 1 (TDP1): qHTS in cells in presence of CPT; Potency, µM (titrated, usually from 46.2 µM), for inactives: at the top dose activity change, negative = growth inhibition, most hits filed as inhibitors; chicken DT40 Tdp1-/-;hTDP1 cells + 20 nM CPT, ATP luminescence, 48 h; actives 12% (n = 420,000); note: % is set by controls: 0 for no effect and ±100 for the full control effect; nearly all actives have a fitted effect of over 55% in size
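Cell growth measured by CellTiter-Glo luminescence after a minimum 48 h, 37 C compound exposure with 20 nM CPT in Tdp1-knockout DT40 cells stably expressing hTDP1, seeded 400/well; qHTS titration format.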
DT40 TDP1 no CPT = qHTS for Inhibitors of human tyrosyl-DNA phosphodiesterase 1 (TDP1): qHTS in cells in absence of CPT; DT40 Tdp1-/- hTDP1 cells, no CPT, ATP luminescence, 48 h; Potency, µM (top dose mostly 46.2 µM), without a hit: at the top dose activity change, negative = growth inhibition, usual class: inhibitors; actives 15% (n = 420,000); note: % is set by controls: 0 for no effect and ±100 for the full control effect; nearly all actives have a fitted effect of over 55% in size
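Chicken DT40 Tdp1-/- cells complemented with human TDP1, screened without camptothecin (DMSO vehicle only), 400 cells/well. Compounds pin-transferred, cells incubated at 37 °C for at least 48 hr. Growth read as ATP-dependent luminescence (CellTiter-Glo, 30 min at RT).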
HepG2 tox = qHTS for Inhibitors of TGF-b: Cytotox Counterscreen. HepG2 CAGA-GFP viability, ATP luminescence, 18 h. Potency, µM (titrated, usually from 46.1 µM), for the others: top-dose activity change, negative = cytotoxicity, usual class: cytotoxic. actives 0.76% (n = 410,000)
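HepG2 CAGA-GFP cells (1000/well, DMEM with 1% FBS) received compound, then TGF-beta at 500 pg/mL final, and were incubated 18 hours at 37 degrees C. Viability was read by CellTiter-Glo luminescence. Media-only wells were set as complete cell-killing and DMSO as no toxicity.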
ATXN2 expr inh = Primary qHTS for Inhibitors of ATXN expression; Potency, µM (titrated, usually from 57 µM), for the others: top-dose activity change, negative = inhibition, most hits filed as inhibitors; actives 0.72% (n = 360,000); HEK-293 ATXN2-luciferase reporter, luminescence, 24 h; AID 1745845, 2022; note: % is set by controls: 0 for no effect and ±100 for the full control effect; nearly all actives have a fitted effect of over 55% in size
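ATXN2-luciferase reporter cells (luciferase flanked by upstream and downstream ATXN2 gene portions) were treated 24 h at 37 °C with compounds at up to 57 uM. SteadyGlo luminescence gave expression; GF-AFC fluorescence gave viability.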
TGFb inhibitor = qHTS for Inhibitors of TGF-b | HepG2 CAGA-GFP TGF-b/SMAD3 reporter, GFP fluorescence, 18 h; TGF-beta stimulated, 500 pg/mL final | Potency, µM (series often up to 46.1 µM), inactives show top-dose activity, negative = inhibition, actives largely listed as inhibitors | actives 1.2% (n = 410,000) | AID 588855, 2011; note: % is set by controls: 0 for no effect and ±100 for the full control effect; nearly all actives have a fitted effect of over 65% in size
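Cell-based qHTS in HEPG2 carrying a CAGA-GFP Smad reporter; compounds added before 500 pg/mL final TGF-beta, 18 h incubation at 37 degrees C, GFP fluorescence quantified per cell by imaging cytometry.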
S2 tox = Viability Counterscreen for Primary qHTS for Inhibitors of ATXN expression; S2 cells (HEK-293 line with an ATXN2-luciferase reporter) viability, CellTiter-Fluor protease fluorescence, 24 h; Potency, µM (highest dose often 56.7 µM), actives largely listed as cytotoxic; actives 0.49% (n = 400,000); AID 651635, 2014; note: nearly all actives have a fitted effect of over 40% in size
Numbers without * were called inactive; ! = not active in a repeat; [ ] = dose if it differs, or a comment. Hits are enriched below; roughly 17% of the tested compounds scored in any of these assays. Calls come from the whole dose curve; as a rule, active = well fitted curve in the direction sought with a large enough effect; inconclusive = small, poorly fitted or top-dose-only effect, or another doubt; inactive = no such curve, though single readings can be large; an effect the other way counts as inactive or inconclusive. Potency is the fitted concentration of half-maximal effect.

Results for CC(C)CN(CC(C)C)c1ccc(C=C2C(=O)NC(=S)NC2=O)cc1[N+](=O)[O-] ?
TDP1 cell CPT: inconclusive; DT40 TDP1 no CPT: 20.6µM*; HepG2 tox: -14.2%; ATXN2 expr inh: 28.5%; TGFb inhibitor: inconclusive; S2 tox: inactive

Results for CCOP(=O)(OCC)C(Cc1ccc(OC)c(OC)c1)N=C(c1ccccc1)c1ccccc1 (configuration not stated) ?
TDP1 cell CPT: inconclusive; DT40 TDP1 no CPT: inconclusive; HepG2 tox: -21.4%; ATXN2 expr inh: -11.9%; TGFb inhibitor: -5.0%; S2 tox: inactive

Results for CN1CCN(C(=O)COc2ccc(S(=O)(=O)Nc3ccc(F)cc3)cc2)CC1 ?
TDP1 cell CPT: -10.3%; DT40 TDP1 no CPT: 16.7%; HepG2 tox: 2.4%; ATXN2 expr inh: -13.7%; TGFb inhibitor: 2.1%; S2 tox: inactive

What do the screens show for `COC(C(=O)C(O)C(C)O)C1Cc2cc3cc(OC4CC(OC5CC(O)C(O)C(C)O5)C(O)C(C)O4)c(C)c(O)c3c(O)c2C(=O)C1OC1CC(OC2CC(OC3CC(C)(O)C(O)C(C)O3)C(O)C(C)O2)C(O)C(C)O1` (configuration not stated)?
TDP1 cell CPT: 0.159µM*; DT40 TDP1 no CPT: 0.0282µM*; HepG2 tox: 23.4%; TGFb inhibitor: 0.631µM*

What do the screens show for `CC=CC(C)=CC(C)C(=O)CC(O)CC1CC(=O)NC(=O)C1` (configuration not stated)?
TDP1 cell CPT: 8.2µM*; DT40 TDP1 no CPT: 5.8µM*; HepG2 tox: -0.6%; TGFb inhibitor: -24.8%; S2 tox: inconclusive

What do the screens show for `COc1ccc(C2=C(C(C)=O)Sc3nnc(-c4ccc(C)cc4)n3N2C(C)=O)cc1OC`?
TDP1 cell CPT: 2.91µM*; DT40 TDP1 no CPT: 4.61µM*; HepG2 tox: -16.1%; TGFb inhibitor: inconclusive

Results for CC1Oc2cc3c(-c4c(O)cc(O)c5c(O)c6c(cc45)OC(C)C(C)C6=O)c(O)cc(O)c3c(O)c2C(=O)C1C (configuration not stated) ?
TDP1 cell CPT: 0.0164µM*; DT40 TDP1 no CPT: 0.116µM*; HepG2 tox: 11.2µM*; ATXN2 expr inh: 11.2µM*; TGFb inhibitor: 14.1µM*; S2 tox: inconclusive

What do the screens show for `COC(=O)C1=C(c2cc3ccccc3s2)C[C@@H]2CC[C@H]1N2C(=O)NCCCOC(C)C`?
TDP1 cell CPT: 18.4µM*; DT40 TDP1 no CPT: 18.4µM*; HepG2 tox: -0.8%; ATXN2 expr inh: -0.3%; TGFb inhibitor: -1.9%; S2 tox: inconclusive

How did Cc1cccc(-c2nn3c(=O)cc(CN4CCN(C(=O)COc5ccc(Cl)cc5)CC4)nc3s2)c1 do in these assays?
TDP1 cell CPT: inconclusive; DT40 TDP1 no CPT: inconclusive; HepG2 tox: -15.8%; ATXN2 expr inh: 3.1%; TGFb inhibitor: inconclusive; S2 tox: inactive

Results for CC(=O)Oc1ccc2c3c1O[C@H]1[C@@H](OC(C)=O)C=C[C@H]4[C@@H](C2)N(C)CC[C@@]341 ?
TDP1 cell CPT: -28.4%[92.5 µM]; DT40 TDP1 no CPT: inconclusive; S2 tox: inactive

How did O=C(c1ccco1)N1CCC2(CC1)CN(Cc1ccncc1)C2 do in these assays?
TDP1 cell CPT: 3.7%; DT40 TDP1 no CPT: -2.5%

How did CCC1(c2ccc(N)cc2)CCC(=O)NC1=O (configuration not stated) do in these assays?
TDP1 cell CPT: -12.0%; DT40 TDP1 no CPT: -8.5%; HepG2 tox: -0.1%; ATXN2 expr inh: -0.8%; TGFb inhibitor: -1.4%; S2 tox: inactive

How did CCOC(=O)C(O)(c1ccc(NC(=O)NC2CCCCC2)cc1)C(F)(F)F (configuration not stated) do in these assays?
TDP1 cell CPT: -24.1%; DT40 TDP1 no CPT: inconclusive; HepG2 tox: -24.4%; ATXN2 expr inh: 39.6%; TGFb inhibitor: 27.7%; S2 tox: inactive

What do the screens show for `COc1ccc(-n2nnnc2C(CCc2ccccc2)N2CCC3(CC2)C(=O)NCN3c2ccccc2)cc1` (configuration not stated)?
TDP1 cell CPT: inconclusive; DT40 TDP1 no CPT: inconclusive; HepG2 tox: -14.1%; ATXN2 expr inh: inconclusive; TGFb inhibitor: inconclusive; S2 tox: inconclusive

How did O=C(Nc1ccccc1)N1CCCC2(CCN(C(=O)Oc3ccccc3)CC2)C1 do in these assays?
TDP1 cell CPT: 12.6%; DT40 TDP1 no CPT: inconclusive

What do the screens show for `O=C1C=CC2C3C(=O)N(c4ccccc4)C(=O)C3C1N2Cc1ccccc1` (configuration not stated)?
TDP1 cell CPT: 2.06µM*; DT40 TDP1 no CPT: 2.31µM*; HepG2 tox: 12.6µM*; ATXN2 expr inh: inconclusive; TGFb inhibitor: 2.82µM*; S2 tox: 5.97µM*

Results for C=CCN1CCc2cccc3c2C1Cc1ccc(O)c(O)c1-3 (configuration not stated) ?
TDP1 cell CPT: 13µM*; DT40 TDP1 no CPT: 5.17µM*

Results for CCOP(=O)(OCC)C(NC(=O)Nc1ccc(Cl)c(Cl)c1)c1ccccc1 (configuration not stated) ?
TDP1 cell CPT: inconclusive; DT40 TDP1 no CPT: 16.4µM*; HepG2 tox: 0.9%; ATXN2 expr inh: -12.0%; TGFb inhibitor: -17.1%; S2 tox: inactive

What do the screens show for `CC(=NCCC1=CCCCC1)c1c(O)n(C)c(=O)n(C)c1=O`?
TDP1 cell CPT: 10.3µM*; DT40 TDP1 no CPT: 23.1µM*; HepG2 tox: -30.4%; ATXN2 expr inh: -20.0%; TGFb inhibitor: -0.5%; S2 tox: inactive

What do the screens show for `CC[C@H]1C[C@H]2[C@@H]3CCC4=CC(=O)CC[C@@H]4[C@H]3CC[C@]2(C)[C@H]1O`?
TDP1 cell CPT: inconclusive; DT40 TDP1 no CPT: -10.6%; ATXN2 expr inh: -17.7%; S2 tox: inactive

What do the screens show for `CCNc1cc(N2CCN(C)CC2)ccc1[N+](=O)[O-]`?
TDP1 cell CPT: -17.7%; DT40 TDP1 no CPT: -5.3%; HepG2 tox: -23.2%; ATXN2 expr inh: -21.4%[2.22 µM]; TGFb inhibitor: -10.4%; S2 tox: inconclusive

How did CN(C)c1ccc(/C=C/[N+](=O)[O-])cc1 do in these assays?
TDP1 cell CPT: inconclusive; DT40 TDP1 no CPT: 16.4µM*; HepG2 tox: -11.6%; ATXN2 expr inh: 29.8%; TGFb inhibitor: -17.3%; S2 tox: inactive

Results for CN1CCN(/N=C/c2c(O)n(Cc3ccc(F)cc3)c(=O)[nH]c2=O)CC1 ?
TDP1 cell CPT: 15.0%; DT40 TDP1 no CPT: 10.1%; HepG2 tox: 7.8%; TGFb inhibitor: 5.8%; S2 tox: inactive

What do the screens show for `Cc1ccccc1NC(=O)NCCN1CC1`?
TDP1 cell CPT: 4.11µM*; DT40 TDP1 no CPT: 7.31µM*; HepG2 tox: -18.2%; TGFb inhibitor: 10.2%; S2 tox: inactive
